# Columns and labels:
# Experiment in all cases: DAPPL (digital affinity profiling via proximity ligation, sequencing); 10 mM Tris-HCl pH 7.5, 50 mM NaCl, 1 mM DTT, 4% glycerol, room temperature, 30 min; GST-TFs on glutathione beads, 16-mer random dsDNA library, 0.1% formaldehyde crosslink after washing; high values mean tight binding
# [1] = target: T1, FLI1 (Homo sapiens, UniProt Q01543 1-452); conditions: protein: recombinant; tags: N-terminal GST; dsDNA, one strand shown
# T1 sequence: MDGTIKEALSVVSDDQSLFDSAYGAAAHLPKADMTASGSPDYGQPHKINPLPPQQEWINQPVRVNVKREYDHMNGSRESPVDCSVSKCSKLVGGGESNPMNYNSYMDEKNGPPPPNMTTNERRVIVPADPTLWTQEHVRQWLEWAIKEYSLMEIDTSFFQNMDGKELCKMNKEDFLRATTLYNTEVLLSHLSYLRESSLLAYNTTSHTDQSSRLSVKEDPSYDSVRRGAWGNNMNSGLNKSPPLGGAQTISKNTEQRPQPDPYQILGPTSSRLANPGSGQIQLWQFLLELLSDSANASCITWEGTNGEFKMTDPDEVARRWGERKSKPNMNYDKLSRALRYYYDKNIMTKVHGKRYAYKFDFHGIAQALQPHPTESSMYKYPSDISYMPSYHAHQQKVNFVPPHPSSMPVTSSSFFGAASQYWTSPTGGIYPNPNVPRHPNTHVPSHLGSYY
# In short: (§1)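 In yeast, human transcription factors were expressed with a GST fusion, then pulled down on glutathione beads and given DNA barcodes. Pooled with a tag-only sample, they were exposed to 200 nmole of a 16-mer random double-stranded DNA library (Tris/NaCl/DTT/glycerol buffer, room temperature, 30 min), washed, crosslinked with 0.1% formaldehyde, proximity-ligated using BsaI/T4 ligase for 1 h at 37 °C, PCR-amplified and read on an Illumina NextSeq500. Each hexamer's frequency of reads for a factor, divided by the matching frequency for the tag-only sample, gives the binding signal.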
# [2] = target: T2, ELK1 (Homo sapiens, UniProt P19419 1-428); conditions: protein: recombinant; tags: N-terminal GST; dsDNA, one strand shown
# T2 sequence: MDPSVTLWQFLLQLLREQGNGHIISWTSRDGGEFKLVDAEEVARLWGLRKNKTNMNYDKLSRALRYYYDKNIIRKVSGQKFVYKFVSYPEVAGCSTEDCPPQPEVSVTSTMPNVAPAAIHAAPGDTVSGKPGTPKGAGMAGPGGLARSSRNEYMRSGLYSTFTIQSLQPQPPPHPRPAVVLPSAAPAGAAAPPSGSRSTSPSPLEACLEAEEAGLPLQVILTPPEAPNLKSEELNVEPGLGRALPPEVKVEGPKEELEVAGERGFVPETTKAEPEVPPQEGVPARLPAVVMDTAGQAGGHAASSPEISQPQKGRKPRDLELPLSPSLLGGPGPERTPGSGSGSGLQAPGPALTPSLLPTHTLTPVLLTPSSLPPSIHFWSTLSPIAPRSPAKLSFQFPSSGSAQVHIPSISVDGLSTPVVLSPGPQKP
# In short: as §1
# [3] = target: T3, GABPA (Homo sapiens, UniProt Q06546 1-454); conditions: protein: recombinant; tags: N-terminal GST; dsDNA, one strand shown
# T3 sequence: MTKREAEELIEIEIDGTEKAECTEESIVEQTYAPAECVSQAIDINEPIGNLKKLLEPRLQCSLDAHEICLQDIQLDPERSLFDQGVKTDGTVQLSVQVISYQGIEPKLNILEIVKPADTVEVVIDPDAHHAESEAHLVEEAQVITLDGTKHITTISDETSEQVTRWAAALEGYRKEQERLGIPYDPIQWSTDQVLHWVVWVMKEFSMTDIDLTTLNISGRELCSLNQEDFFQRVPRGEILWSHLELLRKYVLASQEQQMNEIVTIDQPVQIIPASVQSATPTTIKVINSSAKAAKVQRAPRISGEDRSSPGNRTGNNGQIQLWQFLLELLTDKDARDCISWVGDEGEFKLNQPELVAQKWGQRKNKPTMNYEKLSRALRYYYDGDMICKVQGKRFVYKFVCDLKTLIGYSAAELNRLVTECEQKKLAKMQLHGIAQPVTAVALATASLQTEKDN
# In short: as §1
# [4] = target: T4, ERG (Homo sapiens, UniProt P11308 1-479); conditions: protein: recombinant; tags: N-terminal GST; dsDNA, one strand shown
# T4 sequence: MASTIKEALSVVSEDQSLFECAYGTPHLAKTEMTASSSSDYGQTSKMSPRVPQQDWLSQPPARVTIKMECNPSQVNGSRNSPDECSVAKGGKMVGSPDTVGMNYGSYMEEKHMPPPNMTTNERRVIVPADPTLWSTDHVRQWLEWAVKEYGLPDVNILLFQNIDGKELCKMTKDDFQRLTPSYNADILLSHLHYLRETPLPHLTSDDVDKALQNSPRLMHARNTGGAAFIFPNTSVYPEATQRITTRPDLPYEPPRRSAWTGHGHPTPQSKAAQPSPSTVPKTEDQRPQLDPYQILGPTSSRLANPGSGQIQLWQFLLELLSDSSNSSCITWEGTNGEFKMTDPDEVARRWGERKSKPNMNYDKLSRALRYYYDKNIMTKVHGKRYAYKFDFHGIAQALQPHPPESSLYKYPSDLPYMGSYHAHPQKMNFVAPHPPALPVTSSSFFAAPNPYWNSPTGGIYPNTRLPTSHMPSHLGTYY
# In short: as §1
# [5] = target: ELF1 (Homo sapiens, UniProt P32519 1-619); conditions: protein: recombinant; tags: N-terminal GST; dsDNA, one strand shown
# In short: as §1
# [6] = target: SPI1 (Homo sapiens, UniProt P17947 1-270); conditions: protein: recombinant; tags: N-terminal GST; dsDNA, one strand shown
# In short: as §1
# [7] = target: T5, ELK3 (Homo sapiens, UniProt P41970 1-407); conditions: protein: recombinant; tags: N-terminal GST; dsDNA, one strand shown
# T5 sequence: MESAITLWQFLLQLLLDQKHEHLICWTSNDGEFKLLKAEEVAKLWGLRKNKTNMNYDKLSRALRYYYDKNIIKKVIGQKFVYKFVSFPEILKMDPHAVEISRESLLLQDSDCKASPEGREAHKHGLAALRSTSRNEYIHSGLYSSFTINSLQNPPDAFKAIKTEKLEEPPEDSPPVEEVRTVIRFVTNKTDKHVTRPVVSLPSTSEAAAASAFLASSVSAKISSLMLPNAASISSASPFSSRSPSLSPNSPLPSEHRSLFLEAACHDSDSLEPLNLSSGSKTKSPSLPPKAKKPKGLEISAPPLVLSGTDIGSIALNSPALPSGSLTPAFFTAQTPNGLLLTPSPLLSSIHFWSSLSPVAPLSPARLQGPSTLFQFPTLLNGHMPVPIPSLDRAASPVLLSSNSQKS
# In short: as §1
# [8] = target: T6, FEV (Homo sapiens, UniProt Q99581 1-238); conditions: protein: recombinant; tags: N-terminal GST; dsDNA, one strand shown
# T6 sequence: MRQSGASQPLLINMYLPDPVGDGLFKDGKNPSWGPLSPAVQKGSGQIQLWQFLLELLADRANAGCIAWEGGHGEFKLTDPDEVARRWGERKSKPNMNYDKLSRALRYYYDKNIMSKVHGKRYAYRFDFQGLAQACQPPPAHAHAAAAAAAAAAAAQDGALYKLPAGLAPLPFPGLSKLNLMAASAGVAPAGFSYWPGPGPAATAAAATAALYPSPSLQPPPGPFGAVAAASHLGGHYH
# In short: as §1
# [9] = target: ETV5 (Homo sapiens, UniProt P41161 1-510); conditions: protein: recombinant; tags: N-terminal GST; dsDNA, one strand shown
# In short: as §1
# [10] = target: HSF1 (Homo sapiens, UniProt Q00613 1-529); conditions: protein: recombinant; tags: N-terminal GST; chain copies: 3; dsDNA, one strand shown
# In short: as §1
# [11] = target: ELF4 (Homo sapiens, UniProt Q99607 1-663); conditions: protein: recombinant; tags: N-terminal GST; dsDNA, one strand shown
# In short: as §1
# [12] = target: T7, ELK4 (Homo sapiens, UniProt P28324-2 1-405); conditions: protein: recombinant; tags: N-terminal GST; dsDNA, one strand shown
# T7 sequence: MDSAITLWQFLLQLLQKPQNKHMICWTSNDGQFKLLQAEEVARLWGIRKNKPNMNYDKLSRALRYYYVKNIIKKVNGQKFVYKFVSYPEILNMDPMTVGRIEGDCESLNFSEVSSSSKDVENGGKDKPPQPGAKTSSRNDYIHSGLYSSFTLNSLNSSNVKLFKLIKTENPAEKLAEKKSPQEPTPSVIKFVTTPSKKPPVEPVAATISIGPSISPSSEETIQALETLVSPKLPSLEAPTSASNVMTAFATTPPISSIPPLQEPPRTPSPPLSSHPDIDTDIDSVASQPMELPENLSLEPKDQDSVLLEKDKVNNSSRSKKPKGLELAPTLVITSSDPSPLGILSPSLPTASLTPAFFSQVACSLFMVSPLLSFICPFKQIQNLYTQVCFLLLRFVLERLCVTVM
# In short: as §1
# [13] = target: T8, ETV2 (Homo sapiens, UniProt O00321 1-342); conditions: protein: recombinant; tags: N-terminal GST; dsDNA, one strand shown
# T8 sequence: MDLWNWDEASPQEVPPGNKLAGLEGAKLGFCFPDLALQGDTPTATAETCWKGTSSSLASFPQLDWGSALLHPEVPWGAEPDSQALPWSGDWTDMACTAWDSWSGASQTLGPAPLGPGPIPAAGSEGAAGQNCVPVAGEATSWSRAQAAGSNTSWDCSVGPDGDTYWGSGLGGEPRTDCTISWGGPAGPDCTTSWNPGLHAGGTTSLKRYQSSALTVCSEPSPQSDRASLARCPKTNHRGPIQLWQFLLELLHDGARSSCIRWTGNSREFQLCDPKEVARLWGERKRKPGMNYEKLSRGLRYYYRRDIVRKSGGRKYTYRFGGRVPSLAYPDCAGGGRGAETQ
# In short: as §1
# [14] = target: T9, ELF3 (Homo sapiens, UniProt P78545 1-371); conditions: protein: recombinant; tags: N-terminal GST; dsDNA, one strand shown
# T9 sequence: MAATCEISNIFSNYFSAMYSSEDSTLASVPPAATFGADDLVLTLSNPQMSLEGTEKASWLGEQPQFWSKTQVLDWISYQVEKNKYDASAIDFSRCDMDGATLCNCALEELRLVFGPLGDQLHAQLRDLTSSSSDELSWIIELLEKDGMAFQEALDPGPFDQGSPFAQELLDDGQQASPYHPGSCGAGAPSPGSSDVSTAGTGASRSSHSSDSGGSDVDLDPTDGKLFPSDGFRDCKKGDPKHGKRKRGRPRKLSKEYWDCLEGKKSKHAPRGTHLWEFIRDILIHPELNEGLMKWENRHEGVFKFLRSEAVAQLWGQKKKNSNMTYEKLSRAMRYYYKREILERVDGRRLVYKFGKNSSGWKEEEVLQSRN
# In short: as §1
# [15] = target: ETV1 (Homo sapiens, UniProt P50549 1-477); conditions: protein: recombinant; tags: N-terminal GST; dsDNA, one strand shown
# In short: as §1
# [16] = target: T10, EHF (Homo sapiens, UniProt Q9NZC4 1-300); conditions: protein: recombinant; tags: N-terminal GST; dsDNA, one strand shown
# T10 sequence: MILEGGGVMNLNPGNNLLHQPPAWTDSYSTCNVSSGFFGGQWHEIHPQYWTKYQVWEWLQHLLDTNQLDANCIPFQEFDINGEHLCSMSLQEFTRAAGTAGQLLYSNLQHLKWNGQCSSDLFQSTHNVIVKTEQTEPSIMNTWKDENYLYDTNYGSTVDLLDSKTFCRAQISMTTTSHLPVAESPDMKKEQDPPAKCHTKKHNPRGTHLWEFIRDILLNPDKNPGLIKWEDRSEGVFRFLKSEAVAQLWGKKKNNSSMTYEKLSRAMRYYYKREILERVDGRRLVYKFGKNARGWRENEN
# In short: as §1
# [17] = target: SPIB (Homo sapiens, UniProt Q01892 1-262); conditions: protein: recombinant; tags: N-terminal GST; dsDNA, one strand shown
# In short: as §1
# [18] = target: CRX (Homo sapiens, UniProt O43186 1-299); conditions: protein: recombinant; tags: N-terminal GST; dsDNA, one strand shown
# In short: as §1
# HSF1, sequence (Q00613 whole entry): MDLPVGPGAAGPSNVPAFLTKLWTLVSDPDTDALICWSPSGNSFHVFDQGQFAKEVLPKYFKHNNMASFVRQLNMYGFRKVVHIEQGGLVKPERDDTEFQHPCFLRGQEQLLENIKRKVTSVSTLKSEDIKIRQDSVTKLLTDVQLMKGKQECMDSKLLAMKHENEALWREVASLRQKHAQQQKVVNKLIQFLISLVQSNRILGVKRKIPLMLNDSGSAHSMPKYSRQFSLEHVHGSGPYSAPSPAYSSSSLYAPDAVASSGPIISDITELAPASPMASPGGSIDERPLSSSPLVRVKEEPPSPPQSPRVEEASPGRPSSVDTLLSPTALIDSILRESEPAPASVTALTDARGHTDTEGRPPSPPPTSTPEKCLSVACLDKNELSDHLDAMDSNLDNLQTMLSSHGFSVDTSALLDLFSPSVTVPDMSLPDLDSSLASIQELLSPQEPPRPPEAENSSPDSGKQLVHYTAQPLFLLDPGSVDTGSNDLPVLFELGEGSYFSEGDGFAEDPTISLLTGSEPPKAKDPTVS
# ETV5, sequence (P41161 whole entry): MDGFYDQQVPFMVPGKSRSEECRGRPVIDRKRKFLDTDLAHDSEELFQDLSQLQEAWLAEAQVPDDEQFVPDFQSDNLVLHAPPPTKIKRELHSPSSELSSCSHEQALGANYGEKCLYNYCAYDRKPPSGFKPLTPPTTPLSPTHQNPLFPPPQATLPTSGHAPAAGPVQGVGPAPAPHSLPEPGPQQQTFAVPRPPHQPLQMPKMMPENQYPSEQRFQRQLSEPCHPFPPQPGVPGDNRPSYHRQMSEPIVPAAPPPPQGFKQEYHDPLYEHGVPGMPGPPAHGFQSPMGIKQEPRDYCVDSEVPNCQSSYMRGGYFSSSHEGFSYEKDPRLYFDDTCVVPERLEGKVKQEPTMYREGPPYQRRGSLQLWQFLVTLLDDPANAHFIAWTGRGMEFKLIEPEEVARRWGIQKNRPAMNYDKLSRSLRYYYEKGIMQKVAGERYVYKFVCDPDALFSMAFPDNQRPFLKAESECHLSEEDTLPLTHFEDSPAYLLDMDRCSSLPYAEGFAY
# ELF4, sequence (Q99607 whole entry): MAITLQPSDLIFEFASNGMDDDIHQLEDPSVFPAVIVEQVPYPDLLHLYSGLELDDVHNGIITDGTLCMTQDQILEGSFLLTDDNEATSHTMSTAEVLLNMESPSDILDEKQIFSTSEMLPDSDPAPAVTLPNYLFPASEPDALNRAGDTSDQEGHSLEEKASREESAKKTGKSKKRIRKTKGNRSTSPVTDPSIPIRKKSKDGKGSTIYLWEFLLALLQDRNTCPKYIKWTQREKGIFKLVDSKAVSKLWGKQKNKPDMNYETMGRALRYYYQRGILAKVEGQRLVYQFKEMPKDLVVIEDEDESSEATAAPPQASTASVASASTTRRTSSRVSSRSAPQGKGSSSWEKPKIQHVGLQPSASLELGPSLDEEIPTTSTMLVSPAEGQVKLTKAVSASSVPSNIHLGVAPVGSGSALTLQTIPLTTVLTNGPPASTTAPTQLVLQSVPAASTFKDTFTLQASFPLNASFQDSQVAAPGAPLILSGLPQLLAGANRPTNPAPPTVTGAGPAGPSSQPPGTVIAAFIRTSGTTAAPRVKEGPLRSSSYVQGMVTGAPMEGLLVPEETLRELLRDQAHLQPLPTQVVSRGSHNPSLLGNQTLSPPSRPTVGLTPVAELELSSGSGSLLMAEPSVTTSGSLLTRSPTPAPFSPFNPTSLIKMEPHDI
# ELF1, sequence (P32519 whole entry): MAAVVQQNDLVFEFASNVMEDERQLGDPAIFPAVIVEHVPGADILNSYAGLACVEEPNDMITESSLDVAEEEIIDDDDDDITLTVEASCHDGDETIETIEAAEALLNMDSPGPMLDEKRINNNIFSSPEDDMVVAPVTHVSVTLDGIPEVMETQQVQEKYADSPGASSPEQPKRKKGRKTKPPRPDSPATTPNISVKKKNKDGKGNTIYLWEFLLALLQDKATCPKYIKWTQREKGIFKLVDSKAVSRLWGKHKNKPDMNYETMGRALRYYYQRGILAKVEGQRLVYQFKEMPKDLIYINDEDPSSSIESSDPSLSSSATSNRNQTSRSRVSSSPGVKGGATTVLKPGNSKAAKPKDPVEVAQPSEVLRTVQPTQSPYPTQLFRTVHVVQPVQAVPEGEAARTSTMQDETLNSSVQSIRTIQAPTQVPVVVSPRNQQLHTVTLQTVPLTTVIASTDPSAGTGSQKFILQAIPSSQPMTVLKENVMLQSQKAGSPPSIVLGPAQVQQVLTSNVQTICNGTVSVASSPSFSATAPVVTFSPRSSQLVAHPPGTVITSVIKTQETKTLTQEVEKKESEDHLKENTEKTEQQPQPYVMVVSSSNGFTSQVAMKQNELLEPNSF
# SPIB, sequence (Q01892 whole entry): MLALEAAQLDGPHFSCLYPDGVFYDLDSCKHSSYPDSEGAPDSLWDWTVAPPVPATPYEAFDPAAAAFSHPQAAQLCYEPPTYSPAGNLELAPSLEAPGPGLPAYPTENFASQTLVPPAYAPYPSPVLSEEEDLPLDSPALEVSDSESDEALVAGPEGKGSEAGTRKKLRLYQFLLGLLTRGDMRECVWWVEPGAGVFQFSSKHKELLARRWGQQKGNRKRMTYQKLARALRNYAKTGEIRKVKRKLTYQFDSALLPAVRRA
# ETV1, sequence (P50549 whole entry): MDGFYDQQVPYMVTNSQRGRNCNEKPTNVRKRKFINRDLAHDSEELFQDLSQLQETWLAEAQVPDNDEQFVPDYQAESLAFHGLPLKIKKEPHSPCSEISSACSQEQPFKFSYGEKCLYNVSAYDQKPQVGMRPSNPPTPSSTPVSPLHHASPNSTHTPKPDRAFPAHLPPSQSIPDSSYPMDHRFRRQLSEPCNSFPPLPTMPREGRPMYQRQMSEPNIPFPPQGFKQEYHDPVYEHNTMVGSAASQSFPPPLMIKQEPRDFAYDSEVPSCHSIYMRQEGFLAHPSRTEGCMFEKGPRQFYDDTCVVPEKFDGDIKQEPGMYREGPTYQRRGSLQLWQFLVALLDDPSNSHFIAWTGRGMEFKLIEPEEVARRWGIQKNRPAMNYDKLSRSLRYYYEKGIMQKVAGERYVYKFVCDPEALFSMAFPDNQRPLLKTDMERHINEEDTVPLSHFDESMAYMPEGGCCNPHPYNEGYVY
# CRX, sequence (O43186 whole entry): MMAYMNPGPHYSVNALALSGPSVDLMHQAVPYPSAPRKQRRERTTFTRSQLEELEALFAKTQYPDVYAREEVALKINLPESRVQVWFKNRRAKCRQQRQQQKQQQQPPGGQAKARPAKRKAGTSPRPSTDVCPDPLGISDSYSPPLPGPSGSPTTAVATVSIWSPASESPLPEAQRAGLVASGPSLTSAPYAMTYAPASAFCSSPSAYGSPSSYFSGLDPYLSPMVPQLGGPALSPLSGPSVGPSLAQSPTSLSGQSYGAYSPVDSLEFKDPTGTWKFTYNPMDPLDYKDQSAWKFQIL
Sequence,binding signal [1],binding signal [2],binding signal [3],binding signal [4],binding signal [5],binding signal [6],binding signal [7],binding signal [8],binding signal [9],binding signal [10],binding signal [11],binding signal [12],binding signal [13],binding signal [14],binding signal [15],binding signal [16],binding signal [17],binding signal [18]
AGACCT,"1.01 fold enrichment (6-mer frequency, TF over GST control)","1.04 fold enrichment (6-mer frequency, TF over GST control)","1.02 fold enrichment (6-mer frequency, TF over GST control)","1 fold enrichment (6-mer frequency, TF over GST control)","1.05 fold enrichment (6-mer frequency, TF over GST control)","1.06 fold enrichment (6-mer frequency, TF over GST control)","1.01 fold enrichment (6-mer frequency, TF over GST control)","1.04 fold enrichment (6-mer frequency, TF over GST control)","1.04 fold enrichment (6-mer frequency, TF over GST control)","1.02 fold enrichment (6-mer frequency, TF over GST control)","1.12 fold enrichment (6-mer frequency, TF over GST control)","1.07 fold enrichment (6-mer frequency, TF over GST control)","1.2 fold enrichment (6-mer frequency, TF over GST control)","1.08 fold enrichment (6-mer frequency, TF over GST control)","1.04 fold enrichment (6-mer frequency, TF over GST control)",–,–,–
GTTATC,"1.12 fold enrichment (6-mer frequency, TF over GST control)",–,"1.07 fold enrichment (6-mer frequency, TF over GST control)","1.1 fold enrichment (6-mer frequency, TF over GST control)","1.09 fold enrichment (6-mer frequency, TF over GST control)","1.03 fold enrichment (6-mer frequency, TF over GST control)","1.22 fold enrichment (6-mer frequency, TF over GST control)","1.05 fold enrichment (6-mer frequency, TF over GST control)","1.12 fold enrichment (6-mer frequency, TF over GST control)","1.03 fold enrichment (6-mer frequency, TF over GST control)","1.04 fold enrichment (6-mer frequency, TF over GST control)","1.22 fold enrichment (6-mer frequency, TF over GST control)","1.21 fold enrichment (6-mer frequency, TF over GST control)",–,–,"1.12 fold enrichment (6-mer frequency, TF over GST control)","1.02 fold enrichment (6-mer frequency, TF over GST control)","1.24 fold enrichment (6-mer frequency, TF over GST control)"
